Reference: PubChem BioAssay (NCI)
Compounds without any hit were thinned out: in the full panel of roughly 83,000, 20% have a hit.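 Assay: single dose, 48 h. Readout: percent growth (0 = no net growth; negative = cell death). Active: <10.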 Active and inactive are the calls of the source.

Columns and labels:
Assay in all cases: NCI-60 one-dose screen, 48 h (100 = growth as untreated, 0 = no growth, -100 = all killed)
Settings in all cases: 10 µM unless noted
HCT-15 colon = test system: HCT-15 colon
HT29 colon = test system: HT29 colon
SNB-75 CNS = test system: SNB-75 CNS
SNB-19 CNS = test system: SNB-19 CNS
U251 CNS = test system: U251 CNS
PC-3 prostate = test system: PC-3 prostate
SK-MEL-5 melanoma = test system: SK-MEL-5 melanoma
UACC-62 melanoma = test system: UACC-62 melanoma
SK-MEL-28 melanoma = test system: SK-MEL-28 melanoma
SK-MEL-2 melanoma = test system: SK-MEL-2 melanoma
EKVX NSCLC = test system: EKVX NSCLC
SN12C renal = test system: SN12C renal
UO-31 renal = test system: UO-31 renal
TK-10 renal = test system: TK-10 renal
ACHN renal = test system: ACHN renal
CAKI-1 renal = test system: CAKI-1 renal
A498 renal = test system: A498 renal
CCRF-CEM leukemia = test system: CCRF-CEM leukemia
MOLT-4 leukemia = test system: MOLT-4 leukemia

Measured: growth

CCOc1ccc(C(=O)NC(=S)Nc2ccc(S(N)(=O)=O)cc2)cc1
inactive: HCT-15 colon 111% [100 µM] | HT29 colon 98.1% [100 µM] | SNB-75 CNS 76.9% [100 µM] | SNB-19 CNS 104% [100 µM] | U251 CNS 96.7% [100 µM] | PC-3 prostate 92.1% [100 µM] | SK-MEL-5 melanoma 88.1% [100 µM] | UACC-62 melanoma 94.8% [100 µM] | SK-MEL-28 melanoma 107% [100 µM] | SK-MEL-2 melanoma 104% [100 µM] | EKVX NSCLC 101% [100 µM] | SN12C renal 100% [100 µM] | UO-31 renal 77.9% [100 µM] | TK-10 renal 92.6% [100 µM] | ACHN renal 101% [100 µM] | CAKI-1 renal 87.9% [100 µM] | A498 renal 96.6% [100 µM] | CCRF-CEM leukemia 101% [100 µM] | MOLT-4 leukemia 110% [100 µM]

COc1ccc(C2=NN(c3ccccc3)C(c3ccc(OC)c(OCc4ccccc4)c3)C2)cc1OC (stereo unspecified)
inactive: HCT-15 colon 83.8% | HT29 colon 70.5% | SNB-75 CNS 90.6% | SNB-19 CNS 88.1% | U251 CNS 92.4% | PC-3 prostate 98% | SK-MEL-5 melanoma 94.1% | UACC-62 melanoma 81.8% | SK-MEL-28 melanoma 115% | SK-MEL-2 melanoma 94.1% | EKVX NSCLC 92.4% | SN12C renal 104% | UO-31 renal 91.7% | TK-10 renal 125% | ACHN renal 110% | CAKI-1 renal 76.7% | A498 renal 101% | CCRF-CEM leukemia 106% | MOLT-4 leukemia 97%

Cc1cc2c(cc1Cl)C(=O)/C(=C/c1ccc(F)cc1)O2
inactive: HCT-15 colon 97.8% | HT29 colon 102% | SNB-75 CNS 95% | SNB-19 CNS 90.3% | U251 CNS 89.9% | PC-3 prostate 91.1% | SK-MEL-5 melanoma 93% | UACC-62 melanoma 76.6% | SK-MEL-28 melanoma 111% | SK-MEL-2 melanoma 122% | EKVX NSCLC 90.8% | SN12C renal 82.1% | TK-10 renal 125% | ACHN renal 96.9% | CAKI-1 renal 75.3% | A498 renal 149% | CCRF-CEM leukemia 94.5% | MOLT-4 leukemia 84.3%
active: UO-31 renal -80.7%

O=C(COc1ccc(NC(=O)Nc2ccc(Cl)c(Cl)c2)cc1)N=Nc1c(O)[nH]c2ccccc12
inactive: HCT-15 colon 56.1% | SK-MEL-5 melanoma 25.2% | EKVX NSCLC 18.6% | UO-31 renal 87.5% | TK-10 renal 30.5% | ACHN renal 36.9% | CAKI-1 renal 15.6% | CCRF-CEM leukemia 37.3%
active: HT29 colon -45.9% | SNB-75 CNS -39.5% | SNB-19 CNS -24.5% | U251 CNS -87.7% | PC-3 prostate -44.6% | UACC-62 melanoma -56.5% | SK-MEL-28 melanoma -90.4% | SK-MEL-2 melanoma -41.9% | SN12C renal -32% | A498 renal -53.6% | MOLT-4 leukemia 1.27%

COc1cc(/C=C/C(=O)c2ccc(C)cc2)ccc1Oc1nc(Nc2ccc(F)cc2)nc(N(C)C)n1
inactive: HCT-15 colon 17.3% | HT29 colon 44.1% | SNB-75 CNS 50.8% | SNB-19 CNS 23.4% | U251 CNS 11.3% | PC-3 prostate 50.8% | SK-MEL-5 melanoma 30.5% | UACC-62 melanoma 42.1% | SK-MEL-28 melanoma 73.4% | SK-MEL-2 melanoma 44.9% | EKVX NSCLC 60.6% | SN12C renal 17.4% | UO-31 renal 36.2% | TK-10 renal 77.3% | CAKI-1 renal 35.6% | A498 renal 66.3% | CCRF-CEM leukemia 17%
active: ACHN renal 3.65% | MOLT-4 leukemia 9.34%

N#Cc1c(-c2cccc(Cl)c2Cl)cc(-c2ccc3ccccc3c2)[nH]c1=O
active: SNB-75 CNS -12.7% | U251 CNS 6.58%
inactive: HCT-15 colon 69.6% | HT29 colon 121% | SNB-19 CNS 39.2% | PC-3 prostate 44.4% | SK-MEL-5 melanoma 85.7% | UACC-62 melanoma 76.2% | SK-MEL-28 melanoma 92.8% | SK-MEL-2 melanoma 126% | EKVX NSCLC 49% | SN12C renal 19.1% | UO-31 renal 24.6% | TK-10 renal 48.9% | ACHN renal 40.8% | CAKI-1 renal 47.2% | A498 renal 87.5% | CCRF-CEM leukemia 38.3% | MOLT-4 leukemia 71.5%

COc1cc2c(c(OC)c1OC)C(=O)CC(c1cccc(NC(=O)c3cc(NC(=O)[C@@H](N)CO)ccc3C)c1)O2 (stereo partly specified)
inactive: HCT-15 colon 110% | HT29 colon 102% | SNB-75 CNS 135% | SNB-19 CNS 109% | U251 CNS 112% | PC-3 prostate 107% | SK-MEL-5 melanoma 104% | UACC-62 melanoma 109% | SK-MEL-28 melanoma 109% | SK-MEL-2 melanoma 111% | EKVX NSCLC 108% | SN12C renal 102% | UO-31 renal 92% | TK-10 renal 105% | ACHN renal 107% | CAKI-1 renal 99.9% | A498 renal 126% | CCRF-CEM leukemia 102% | MOLT-4 leukemia 114%

c1ccc(-c2csc(Nc3cccc(Nc4nc(-c5ccccc5)cs4)c3)n2)cc1
inactive: HCT-15 colon 30.5% | HT29 colon 39.4% | SNB-75 CNS 48.6% | SNB-19 CNS 58% | U251 CNS 51.2% | PC-3 prostate 32.1% | SK-MEL-5 melanoma 21% | UACC-62 melanoma 50.3% | SK-MEL-28 melanoma 60.9% | SK-MEL-2 melanoma 64.9% | EKVX NSCLC 37.7% | SN12C renal 43.4% | UO-31 renal 32.3% | TK-10 renal 68.6% | ACHN renal 36.2% | CAKI-1 renal 34.9% | A498 renal 85.5% | CCRF-CEM leukemia 38.6% | MOLT-4 leukemia 13.7%

CN1CCN(/C(=N\c2sc(-c3ccccc3)nc2-c2ccccc2)c2ccccc2)CC1
inactive: HCT-15 colon 16.7% | SNB-75 CNS 90% | SNB-19 CNS 100% | U251 CNS 86% | PC-3 prostate 56.8% | SK-MEL-5 melanoma 75% | UACC-62 melanoma 75.7% | SK-MEL-28 melanoma 57.7% | SK-MEL-2 melanoma 115% | EKVX NSCLC 81.3% | SN12C renal 82.7% | UO-31 renal 82.4% | TK-10 renal 105% | ACHN renal 95.3% | CAKI-1 renal 72.7% | A498 renal 122% | CCRF-CEM leukemia 57.3% | MOLT-4 leukemia 40.9%
active: HT29 colon 9.91%

COc1cc2oc(-c3cccc(C(=O)Nc4ccc(Cl)cc4)c3)cc(=O)c2c(OCCNC(=O)[C@H](CCC(=O)OC(C)(C)C)NC(=O)OC(C)(C)C)c1OC
inactive: HCT-15 colon 100% | HT29 colon 108% | SNB-75 CNS 74.2% | SNB-19 CNS 94.8% | U251 CNS 96.8% | PC-3 prostate 83.5% | SK-MEL-5 melanoma 89.3% | UACC-62 melanoma 82% | SK-MEL-28 melanoma 99.2% | SK-MEL-2 melanoma 106% | EKVX NSCLC 90.7% | SN12C renal 91.9% | UO-31 renal 74.4% | TK-10 renal 109% | ACHN renal 93.7% | CAKI-1 renal 69.4% | A498 renal 113% | CCRF-CEM leukemia 95.3% | MOLT-4 leukemia 71.6%

CC(=O)Oc1ccccc1C(=O)[Se]C(=NC1CCCCC1)NC1CCCCC1
active: HCT-15 colon -73.5% | HT29 colon -60.8% | SNB-75 CNS -63.3% | SNB-19 CNS -94.9% | U251 CNS -87% | PC-3 prostate -31% | SK-MEL-5 melanoma -89.3% | UACC-62 melanoma -90.7% | SK-MEL-28 melanoma -89.1% | SK-MEL-2 melanoma -74.5% | EKVX NSCLC -97.6% | SN12C renal -99.3% | UO-31 renal -100% | TK-10 renal -98.8% | ACHN renal -73.8% | CAKI-1 renal -97.7% | A498 renal -5.3% | CCRF-CEM leukemia 4.94% | MOLT-4 leukemia -22.2%

N#Cc1c(-c2ccccc2Cl)cc(-c2ccc3ccccc3c2)[nH]c1=O
active: SNB-75 CNS -37.1% | U251 CNS -2.47% | SN12C renal 0.758% | UO-31 renal 0.793% | TK-10 renal -0.132% | ACHN renal 9.07% | A498 renal -29.6%
inactive: HCT-15 colon 63.2% | HT29 colon 108% | SNB-19 CNS 17% | PC-3 prostate 60.6% | SK-MEL-5 melanoma 79.4% | UACC-62 melanoma 52.7% | SK-MEL-28 melanoma 67.9% | SK-MEL-2 melanoma 95.4% | EKVX NSCLC 41.1% | CAKI-1 renal 25.1% | CCRF-CEM leukemia 56.8% | MOLT-4 leukemia 56.1%

N#Cc1cnn(C(=O)c2ccccc2Br)c1NC(=O)c1ccc(Br)cc1Cl
inactive: HCT-15 colon 101% | HT29 colon 104% | SNB-75 CNS 106% | SNB-19 CNS 97.2% | U251 CNS 93.3% | PC-3 prostate 103% | SK-MEL-5 melanoma 98.6% | UACC-62 melanoma 101% | SK-MEL-28 melanoma 103% | SK-MEL-2 melanoma 111% | EKVX NSCLC 100% | SN12C renal 104% | UO-31 renal 85.9% | TK-10 renal 101% | ACHN renal 103% | CAKI-1 renal 94.5% | A498 renal 106% | CCRF-CEM leukemia 94.5% | MOLT-4 leukemia 99.9%

C=Cn1cc(C(=O)O)c(=O)c2cc(F)c(N3CCN(c4nccc(-c5nccs5)n4)CC3)cc21
active: HCT-15 colon -51.5% | HT29 colon -52% | SNB-75 CNS -23.3% | SNB-19 CNS -0.431% | U251 CNS 5.03% | PC-3 prostate 8.48% | SK-MEL-5 melanoma -47.7% | UACC-62 melanoma -84.7% | SK-MEL-28 melanoma -38.5% | SK-MEL-2 melanoma -83.2% | EKVX NSCLC -24.2% | SN12C renal -16.8% | UO-31 renal -61.5% | TK-10 renal -13.2% | ACHN renal -43% | CAKI-1 renal -37.1% | A498 renal -21.4% | MOLT-4 leukemia 1.77%
inactive: CCRF-CEM leukemia 15.3%
